Bioassay records (PubChem)
TGFb inhibitor: blocks TGF-b signaling. HepG2 CAGA-GFP TGF-b/SMAD3 reporter, GFP fluorescence, 18 h; TGF-beta stimulated, 500 pg/mL final. Potency, µM (series often up to 46.1 µM), without a hit: at the highest dose activity, negative = inhibition, actives largely listed as inhibitors. hit rate 1.2% among 410,000. AID 588855; further: potency means the concentration at half of the fitted maximal effect; on the % scale 0 is the no-effect control and ±100 the full control effect; nearly all actives have a fitted effect of over 65% in size
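Inhibition was scored as loss of TGF-beta-induced (500 pg/mL final, 18 hours, 37 degrees C) GFP in HEPG2 cells carrying a CAGA-GFP reporter, in DMEM with 1% FBS. Well GFP was summed per cell; Activity was normalised to unstimulated and stimulated DMSO wells, then concentration-response fitting.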
ATXN2 expr inh: reduces ATXN2 reporter expression in HEK-293 cells; HEK-293 ATXN2-luciferase reporter, luminescence, 24 h; Potency, µM (titrated, usually from 57 µM), without a hit: at the highest dose activity change, negative = inhibition, actives largely listed as inhibitors; hit rate 0.72% among 360,000; AID 1745845; further: potency means the concentration at half of the fitted maximal effect; on the % scale 0 is the no-effect control and ±100 the full control effect; nearly all actives have a fitted effect of over 55% in size
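ATXN2-luciferase reporter cells (luciferase flanked by upstream and downstream ATXN2 gene portions) were treated 24 h at 37 °C with compounds at up to 57 uM. SteadyGlo luminescence gave expression; GF-AFC fluorescence gave viability.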
S2 tox: cell viability loss in ATXN counter-screen; S2 cells (HEK-293 line with an ATXN2-luciferase reporter) viability, CellTiter-Fluor protease fluorescence, 24 h; Potency, µM (highest dose often 56.7 µM), actives largely listed as cytotoxic; hit rate 0.49% among 400,000; AID 651635; further: potency means the concentration at half of the fitted maximal effect; nearly all actives have a fitted effect of over 40% in size
HepG2 tox: kills HepG2 cells in TGF-b inhibitor counter-screen; HepG2 CAGA-GFP viability, ATP luminescence, 18 h; Potency, µM (top dose mostly 46.1 µM), for inactives: at the highest dose activity change, negative = cytotoxicity, actives largely listed as cytotoxic; hit rate 0.76% among 410,000; AID 588856; further: potency means the concentration at half of the fitted maximal effect
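CellTiter-Glo luminescence gave cytotoxicity after 18 hours at 37 degrees C. The cells were HepG2 CAGA-GFP in 1% FBS DMEM, stimulated with 500 pg/mL TGF-beta after compound addition. %Activity was normalised to no-cell wells (complete cell-killing) and DMSO (no toxicity), and curves were fitted and classified.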
IL-1B inflam inh: inhibitors of inflammasome signaling (IL-1 beta secretion) | THP-1 LPS/ATP IL-1B secretion, AlphaLISA, 16 h; active compounds read low | activity change, % at 57.5 µM | hit rate 4.7% among 360,000; in the data active means activity change below about -50%; inconclusive means mostly about -30% to -49%; further: on the % scale 0 is the no-effect control and ±100 the full control effect
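THP-1 cells pretreated 1 hr with compounds (up to 57.5 uM final), then stimulated with LPS (250 ng/mL final) plus ATP (1.25 mM final); secreted IL-1B measured by AlphaLISA after 16 hr, decreased signal indicating inhibition.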
Numbers without * were called inactive; i = inactive; ? = inconclusive; . = no result given; [ ] = dose if it differs, or a comment. A selection: hits, their analogues and other compounds. The true share with any hit is near 5.7%. Unless noted, the call rests on the fitted dose curve; in most records, active means well fitted curve in the direction sought with a large enough effect; inconclusive means small, poorly fitted or top-dose-only effect, or another doubt; inactive means no such curve, though single readings can be large; an effect the other way counts as inactive or inconclusive.

SMILES	TGFb inhibitor	ATXN2 expr inh	S2 tox	HepG2 tox	IL-1B inflam inh
CC(=O)c1c(C)[nH]c(C2=NNC(=NC(C)(C)C)SC2)c1C	-1.9%	54.5%	i	-4.6%	-21.1
Cc1cnc(Nc2ccc(OCCN3CCCC3)cc2)nc1Nc1cccc(S(=O)(=O)NC(C)(C)C)c1	.	3.9%	.	.	.
NCCSc1c(-c2ccc(Cl)cc2)[nH]c2ccccc12	?	.	?	-24.7%	-64.8*
COc1ccc(Cl)c(-c2cc(C(=O)Nc3ccccc3)[nH]n2)c1	4.9%	72.4%	i	-28.0%	-51.0*
CN(C)CCNC(=O)c1cccc(-c2cc(NC=O)c3ncc(-c4cccc(C(F)(F)F)c4)n3c2)c1	?	22.4µM*	28.2µM*	20µM*	-109.0*
COc1cc(C2c3c(-c4ccc(C)cc4)n[nH]c3C(=O)N2c2ccc(F)cc2)ccc1O (stereo unspecified)	11.2µM*	?	?	-50.5%	.
Cc1cccc(OCCCCNCc2ccccc2)c1	9.1%	-24.9%	i	-16.5%	-71.8*
CC1Cc2ccccc2N1C(=O)c1ccc2c(c1)OCO2 (stereo unspecified)	15.8%	15.6%	i	5.0%	-63.8*
c1ccc(-c2nn3c(-c4ccccc4)nnc3o2)cc1	-33.6%	.	?	-56.7%	-51.3*
Cc1ccc(C(=O)NCc2ccccc2)cc1NC(=O)c1nsc2ccccc12	?	7.9%	?	-32.8%	.
CN(C)c1ccc(-c2cc(C3C4C=CCCC4(C)C(=O)N3Cc3ccccc3)ccc2F)cc1 (stereo unspecified)	1.9%	.	.	7.2%	.
Cc1ccc(NC(=O)CN2C(=O)COc3ccc(S(=O)(=O)N4CCCCCC4)cc32)cc1Cl	10µM*	.	.	-54.3%	.
Oc1cc(NCCc2cccnc2)cc2cccnc12	?	39.8µM*	?	11.2µM*	.
CC(C)N1CCC(n2nccc2NC(=O)c2ccc3c(c2)OCO3)CC1	2.4%	5.6%	i	-5.8%	26.1
C=C1CC2C(CCC3(C)C2CCC3(O)C(C)=O)C2(C)CCC(=O)C=C12 (stereo unspecified)	-25.5%	-25.3%	?	7.6%	-92.0*
O=S(=O)(CCSc1nc2ccccc2o1)c1nc2ccccc2s1	?	28.2µM*	.	-102.5%	-99.5*
c1ccc(Oc2ccc(-c3ccnc4nc(N5CCOCC5)nn34)cc2)cc1	-19.9%	-15.8%	i	-14.7%	-67.6*
CCCCOc1ccc(S(=O)(=O)Nc2cc(OC)ccc2OC)cc1	?	-18.2%	i	-54.1%	-75.2*
Clc1cc(-c2ccccc2)nc(-c2ccccc2)n1	21.4%	-10.6%	i	-1.0%	-51.6*
CCOC(=O)C1CCCN(C(=O)Cn2cnc3sc(C)c(S(=O)(=O)N4CCOCC4)c3c2=O)C1 (stereo unspecified)	2.2%	4.9%	i	1.0%	-53.0*
O=C1C(=NO)C(c2ccccc2)Oc2ccccc21 (stereo unspecified)	0.0%	36.8%	i	-33.1%	-89.6*
Cc1ccc(NC(=S)N(CCCN2CCN(C)CC2)Cc2cccs2)cc1C	6.9%	-18.1%	i	-32.1%	-60.8*
O=C1C=C(NCc2ccc(Cl)c(Cl)c2)CC1	9.1%	-14.2%	i	-1.9%	21.9
Cc1ccccc1Cn1c2ccccc2c2cnn(CC(=O)NCCCN3CCOCC3)c(=O)c21	-27.0%	-24.2%	i	-20.4%	-71.6*
CCOc1ccccc1CNC(=O)Cn1nc(C)c2nn(-c3ccc(Cl)cc3)c(C)c2c1=O	-19.9%	.	.	-3.7%	.
SMILES	TGFb inhibitor	ATXN2 expr inh	S2 tox	HepG2 tox	IL-1B inflam inh
O=C(CCc1ccccc1)N(Cc1cccnc1)c1nc2c(F)cccc2s1	?	.	.	-22.8%	.
CCN1C(=O)/C(=C/c2ccc(N3CCCC3)cc2)NC1=S	143.0%	29.6%	i	-24.4%	-67.4*
Cc1cc(C)c2cc(CN(CCCN(C)C)C(=S)NCc3ccccc3)c(=O)[nH]c2c1	-14.8%	-12.5%	i	2.3%	-73.3*
BrC(/C=C\c1ccccc1)=N/Nc1nc(N2CCOCC2)nc(N2CCOCC2)n1	?	-23.2%	i	-51.3%	-6.2
Cc1cc(C(=O)Cn2nnc(-c3ccc(Cl)cc3)n2)c(C)n1CC1CCCO1 (stereo unspecified)	?	-4.3%	i	-0.7%	-70.8*
CCOC(=O)C1CCN(C(=O)C2(NC(=O)NC3CCCCC3)CCCCC2)CC1	2.7%	1.3%[11.3 µM]	i	0.9%	21.1
Cc1ccc(NC(=O)c2nc(S(=O)(=O)Cc3ccccc3F)ncc2Cl)cc1	?	.	.	10µM*	.
CCCS(=O)c1ccc2nc(NC(=O)OC)[nH]c2c1 (stereo unspecified)	.	-12.1%	i	.	.
Cc1ccccc1C(=O)NCc1nc2cccnc2n1Cc1ccccc1	3.1%	.	.	-9.7%	.
CCOc1cc(C(=O)NCCc2sc(-c3ccc(F)cc3)nc2C)cc(OCC)c1OCC	-6.4%	-22.0%	?	15.5%	.
CCCCS(=O)(=O)CC(O)CSc1nc(-c2ccc(C)cc2)cc(-c2ccccc2)c1C#N (stereo unspecified)	?	-3.1%	i	-4.8%	.
CCOc1ncc(F)c(=O)[nH]1	.	-3.6%	i	.	.
O=[N+]([O-])c1ccc2c(c1N1CCCCC1)=NC1(CCCCC1)[N+]=2[O-]	-18.3%	-21.4%	?	-58.1%	2.8
COC(=O)Cn1c(=NC(=O)C2COc3ccccc3O2)sc2cc(S(N)(=O)=O)ccc21 (stereo unspecified)	-15.3%	-5.3%	?	-12.5%	-52.5*
Cc1cccc(OCCCCCNCCO)c1	2.8%	-3.1%	i	-23.6%	1.5
Cc1cc(C(=O)N2CCCC(N3CCN(c4cccc(C(F)(F)F)c4)CC3)C2)no1 (stereo unspecified)	-10.9%	-0.6%	i	19.3%	-8.2
CCOC(=O)C1=C(C)NC(C)=C(C(=O)OCCNC(=O)c2cccnc2)C1c1cccc([N+](=O)[O-])c1 (stereo unspecified)	4.7%	1.2%	i	3.4%	-58.7*
Cc1ccc(C(=O)CC(=O)c2ccc(C(C)(C)C)cc2)cc1	-2.7%	10.4%	i	-6.6%	9.7
COc1ccccc1N1C(=O)c2ccccc2NC1c1ccncc1 (stereo unspecified)	11.1%	-18.0%	?	2.7%	28.2
COc1ccc(OC)c(NC(=S)N2CCN(c3ccccn3)CC2)c1	-1.1%	2.6%	i	11.1%	-12.1
Cc1ccc(C)c(N2CCN(C(C(=O)NC3CCCC3)c3ccco3)CC2)c1 (stereo unspecified)	.	.	.	.	-54.6*
